Experimental data published in PubChem BioAssay AID651602 (The Scripps Research Institute Molecular Screening Center, 2012).
About 950 (0.26%) of roughly 360,000 compounds were called active. The list comes from a sample in which actives are over-represented; it also holds similar structures and randomly drawn compounds. Values without a mark were called inactive. Cut-off read from the data, not from the text of the source: active = inhibition above about 11%; inactive = the rest.

Assay: reduced absorbance of E. coli cultures with phage – HTS, RecBCD inhibitor project, primary screen (AID 651602)
Conditions: growth absorbance, at 11.9 µM, hits give high values

First: COC(=O)C1=C(C)N(Cc2ccccc2C(F)(F)F)C(=NCc2ccc(C(F)(F)F)cc2)NC1c1ccc(F)cc1 (configuration not stated)
Second: CCOC(=O)Cn1c2c(n(-c3ccc(F)cc3)c1=O)C=C(c1ccccc1)[C@@H](C)C(C(=O)N(C)C1CCCCC1)=C2
The inhibition of the first is higher: 7.76% for the first, 3.33% for the second.

Compared with `COC(=O)N1Cc2ccnnc2CC1c1ccccc1Br` (configuration not stated), `O=C(COc1ccc(F)cc1Br)NCC1COc2ccccc2O1` (configuration not stated) is lower in inhibition: 3.01% for the first, 1.96% for the second.

Going from `O=C(Nc1ccc(F)cc1)C1CCN(C(=O)c2ccc([N+](=O)[O-])cc2)CC1` to `COc1ccccc1NC(=S)N1CCN(c2ccc(F)cc2)CC1`, the inhibition rises from 1.84% to 2.7%.

Compared with `O=C(/C=C/c1ccc(F)cc1)NC(=S)NNC(=O)c1cccnc1`, `O=C(CO/N=C/c1ccccc1O)NNC(=O)c1ccccc1Cl` is higher in inhibition: -5.76% for the first, 0.32% for the second.

Going from `CCCN1C(=O)c2[nH]nc(-c3ccccc3)c2C1c1ccccc1` (configuration not stated) to `COCc1[nH]nc2c1C(c1ccccc1)N(c1ccccc1)C2=O` (configuration not stated), the inhibition falls from 1.78% to 1.43%.

Compared with `COC(=O)[C@]12C[C@H](CC(=O)NCc3ccc(OC)c(OC)c3)C(=O)N(Cc3ccccc3)C1=C[C@H](C(C)C)O[C@@H]2C1CC1`, `COC(=O)[C@]12C[C@H](CC(=O)NCCC(C)C)C(=O)N(CCc3ccc(OC)c(OC)c3)C1=C[C@H](C(C)(C)C)O[C@@H]2C` is higher in inhibition: 0.85% for the first, 4.73% for the second.

First: O=C1[C@@H](c2ccccc2)[C@@H](c2ccccc2)N1c1ccccc1
Second: Brc1ccc(COCCc2cn(Cc3ccccc3)c3ccccc23)cc1
The inhibition of the first is lower: 1.64% for the first, 2.34% for the second.

Going from `COc1ccc(-c2ccc3c(n2)CCCN3S(=O)(=O)c2ccc(C)cc2)cc1` to `COc1ccc(CNS(=O)(=O)c2cc(Br)ccc2Br)cc1`, the inhibition falls from 4.42% to 0.71%.

First: CC(NC(=S)Nc1ccccc1)C1COc2ccccc2O1 (configuration not stated)
Second: O=C(Nc1ccccc1)Nc1nnc(COc2ccccc2F)s1
The inhibition of the first is higher: 4.25% for the first, 0.84% for the second.

Going from `O=C(N[C@H](Cc1ccccc1)C(=O)N1CCCN(Cc2cccs2)CC1)[C@H]1O[C@@H](n2ccc(=O)[nH]c2=O)[C@H](O)[C@@H]1O` to `CN(C)C(=O)N1CCN(C(=O)[C@@H](Cc2ccccc2)NC(=O)[C@H]2O[C@@H](n3ccc(N)nc3=O)[C@H](O)[C@@H]2O)CC1`, the inhibition falls from 3.33% to 1.56%.

Compared with `CC1CN(C(=S)Nc2ccccc2F)CC(C)O1` (configuration not stated), `CCOc1ccc(N(CC(=O)Nc2ccccc2F)S(=O)(=O)c2c(C)[nH]c(=O)[nH]c2=O)cc1` is higher in inhibition: 2.38% for the first, 3.53% for the second.

Compared with `CCOC(=O)CNC(=O)N(C)[C@H]1C[C@H]2c3[nH]c4c(-c5ccc6c(c5)OCO6)cccc4c3CCN2C(=O)[C@H]1[C@H](C)O`, `C[C@H](O)[C@@H]1C(=O)N2CCc3c([nH]c4c(-c5ccc6c(c5)OCO6)cccc34)[C@@H]2C[C@@H]1N(C)C(=O)c1ccco1` is higher in inhibition: 1.25% for the first, 4.12% for the second.

First: COc1cccc(CC(=O)N2CCN(C(=O)C(=O)c3cccc(C(F)(F)F)c3)CC2)c1
Second: CCCCNC(=O)c1cn(CC)c2cc(N3CCN(C(=O)c4ccco4)CC3)c(F)cc2c1=O
The inhibition of the first is lower: 0.39% for the first, 1.02% for the second.

Going from `COc1ccc(N(CC(=O)NC2CCCCC2)S(=O)(=O)c2c(C)[nH]c(=O)[nH]c2=O)cc1` to `Cc1[nH]nc2c1C(c1ccc(Br)cc1)NC2=O` (configuration not stated), the inhibition rises from -1.14% to 2.87%.

First: Nc1[nH]c(C(=O)c2ccccc2)c(-c2ccc(Cl)cc2Cl)c1C(=O)c1ccccc1
Second: Nc1[nH]c(C(=O)c2ccc(Br)cc2)c(-c2ccc3c(c2)OCO3)c1C(=O)NCCc1c[nH]c2ccccc12
The inhibition of the first is higher: 3.17% for the first, -1.27% for the second.

First: Cc1cc(NCCc2c[nH]c3ccccc23)ccc1Oc1cccnc1
Second: CN[C@H]1C[C@H]2c3[nH]c4c(-c5ccccc5)cccc4c3CCN2C(=O)[C@H]1[C@H](C)O
The inhibition of the first is lower: 1.27% for the first, 1.58% for the second.

First: CC(C)=CC(=O)Nc1nnc(-c2ccc(F)cc2)s1
Second: CCc1ccc(C2=CC(=O)CC(C)(C)C2=O)cc1
The inhibition of the first is higher: 1.99% for the first, 1.83% for the second.

Going from `CCn1cc(C(=O)NCCC(=O)NCCO)c(=O)c2cc3c(cc21)OCO3` to `CCCCCCn1cc(C(=O)O)c(=O)c2cc(F)c(N3CCCCC3)cc21`, the inhibition rises from 0.08% to 1.18%.

First: CCn1cc(S(=O)(=O)c2cccc(C)c2)c(=O)c2cc(F)c(N3CCN(C)CC3)cc21
Second: C[C@@H]1CN([C@H](C)CO)C(=O)CCCn2cc(nn2)CO[C@H]1CN(C)C(=O)Nc1ccc(N2CCCCC2)cc1
The inhibition of the first is lower: 0.96% for the first, 1.36% for the second.

First: C=CCN1C(=O)N(Cc2ccccc2)c2ccccc2S1(=O)=O
Second: O=C(CC(=O)N/N=C\c1cccc(Cl)c1Cl)NCc1ccccc1
The inhibition of the first is lower: 1.27% for the first, 3.05% for the second.

Going from `O/N=C1\CC2(Cc3nonc31)OCCO2` to `Nc1ccn([C@@H]2O[C@H](C(=O)N[C@H]3CCCCNC3=O)[C@@H](O)[C@H]2O)c(=O)n1`, the inhibition rises from 0.95% to 1.72%.

With `O=C(/C=C/c1ccc([N+](=O)[O-])o1)NNC(=O)c1ccc(F)cc1` the inhibition was 29.6% (active).
With `S=C(NCC1COc2ccccc2O1)Nc1ccc(Br)cc1` (configuration not stated) the inhibition was 11.1% (active).
For `COc1c(N2CCN(C(=S)Nc3ccccc3F)C(C)C2)c(F)cc2c(=O)c(C(=O)O)cn(C3CC3)c12` (configuration not stated), the inhibition was 99.2% (active).
In the case of `CCOc1ccc(N(CC(=O)NC2CCCCCC2)S(=O)(=O)c2c(C)[nH]c(=O)[nH]c2=O)cc1`, the inhibition is reported as 80.4% (active).
In the case of `Cc1ccc(NC(=O)Nc2nnc(-c3ccncc3)s2)cc1`, the inhibition is reported as 12.4% (active).
In the case of `CN1CCN(c2cc3c(cc2F)c(=O)c(C(=O)O)cn3CCF)CC1`, the inhibition is reported as 99.2% (active).
For `CCn1cc(C(=O)NCCO)c(=O)c2cc(F)c(N3CCN(C)CC3)cc21`, the inhibition was 92.5% (active).
In the case of `COc1ccc(OC)c(Cc2cnc3nc(N)nc(N)c3c2C)c1`, the inhibition is reported as 82.4% (active).
With `ON=C1/C(=N\O)CC2(C/C1=N/O)OCCO2` the inhibition was 13.7% (active).
For `O=C(NN=Cc1ccccc1O)NN=Cc1ccccc1O`, the inhibition was 12.4% (active).
